Only some compounds are listed: those with a hit (about 6.7% of all), similar ones and a draw of the others.
Anthrax LF prot – anthrax lethal factor protease inhibition; P15917; inhibition, % at 10 µM; actives 0.12% (n = 360,000); multiplex microsphere protease cleavage assay, LF; in the data active = inhibition above about 30%; inconclusive = no clear call, values can overlap the other calls
Target sequence (P15917 whole entry, looked up): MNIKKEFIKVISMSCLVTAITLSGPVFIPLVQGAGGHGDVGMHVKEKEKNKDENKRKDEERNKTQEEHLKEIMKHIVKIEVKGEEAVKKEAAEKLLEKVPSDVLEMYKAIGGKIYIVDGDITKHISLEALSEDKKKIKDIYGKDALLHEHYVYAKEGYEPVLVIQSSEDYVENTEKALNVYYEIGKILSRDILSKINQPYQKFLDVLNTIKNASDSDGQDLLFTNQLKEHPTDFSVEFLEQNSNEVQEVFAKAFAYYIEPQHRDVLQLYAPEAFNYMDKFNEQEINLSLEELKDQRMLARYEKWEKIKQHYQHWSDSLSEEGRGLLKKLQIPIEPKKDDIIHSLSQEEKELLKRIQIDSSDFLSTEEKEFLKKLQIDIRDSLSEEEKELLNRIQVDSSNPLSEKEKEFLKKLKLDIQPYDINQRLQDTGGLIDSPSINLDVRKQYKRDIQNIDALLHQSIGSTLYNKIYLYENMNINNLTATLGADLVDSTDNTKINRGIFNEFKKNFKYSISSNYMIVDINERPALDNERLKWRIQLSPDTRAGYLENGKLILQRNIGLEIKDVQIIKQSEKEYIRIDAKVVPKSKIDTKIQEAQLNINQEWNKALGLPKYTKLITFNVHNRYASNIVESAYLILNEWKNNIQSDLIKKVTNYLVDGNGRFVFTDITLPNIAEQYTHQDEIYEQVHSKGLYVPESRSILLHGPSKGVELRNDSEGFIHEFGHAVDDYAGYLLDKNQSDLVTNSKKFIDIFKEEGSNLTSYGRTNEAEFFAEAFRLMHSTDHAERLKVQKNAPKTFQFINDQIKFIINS
BoNT-A LC inh2 – BoNT A light chain protease inhibition; multiplex microsphere protease substrate cleavage, flow cytometry; inhibition, % at 10 µM; actives 0.17% (n = 360,000); AID 588499; in the data active = inhibition above about 30%; inconclusive = no clear call, values can overlap the other calls
BoNT F protease – blocks Botulinum neurotoxin F light chain protease; Multiplex microsphere protease cleavage assay, flow cytometry; inhibition, % at 10 µM; actives 0.22% (n = 360,000); AID 588497; in the data active = inhibition above about 35%, passing the limit was not always enough; inconclusive = no clear call, values can overlap the other calls
GDH-TPI counter-1 – GDH-TPI coupled enzyme inhibition counter-screen; GDH-TPI coupled enzyme counterscreen, NADH absorbance; AID 588335; inhibition, % at 4.8 µM; actives 1.2% (n = 360,000); in the data active = inhibition above about 30%
Mtb FBA inh – inhibitors of M. tuberculosis fructose-bisphosphate aldolase; purified M. tuberculosis FBA, fluorescence read-out; inhibition, % at 1 µM; AID 588726; actives 2.3% (n = 360,000); P9WQA3
Autofluor counter – flagged as autofluorescent in microsphere protease counterscreen; compound autofluorescence counterscreen, microsphere flow cytometry; stronger effect = higher value; fluorescence intensity (concentration not given with the values); actives 3.1% (n = 360,000); in the data active = fluorescence intensity above about 16000; inconclusive = no clear call, values can overlap the other calls
Mtb FBA inh conf – confirmation of M. tuberculosis fructose-bisphosphate aldolase inhibitors | purified M. tuberculosis FBA, fluorescence read-out | shares compounds with Mtb FBA inh | inhibition, % at 1 µM | actives 78% (n = 5,600)
GDH-TPI counter-2 – GDH-TPI inhibition counter-screen for FBA inhibitors; shares compounds with Mtb FBA inh; GDH-TPI coupled enzyme counterscreen, fluorescence; inhibition, % at 1 µM; actives 81% (n = 5,600); AID 652141; in the data active = inhibition above about 10%
Numbers stand for hits; - = inactive; ? = inconclusive; . = not tested or not shown; + = active, no number. Cut-off read from the data, not from the text of the source, unless noted: active = inhibition above about 27%; inactive = the rest.

SMILES	Anthrax LF prot	BoNT-A LC inh2	BoNT F protease	GDH-TPI counter-1	Mtb FBA inh	Autofluor counter	Mtb FBA inh conf	GDH-TPI counter-2
O=S(=O)(c1ccc(F)cc1)N1CCN(c2ncccn2)CC1	-	-	-	-	-	-	.	.
O=C(O)c1ccccc1O	-	-	-	-	46	-	-	-
Cc1oc(-c2cccs2)nc1CSCC(=O)NC1CC1	-	-	-	-	35.0	-	-	-
O=C(NCCc1ccccc1)c1cnc2ccccn2c1=O	-	-	-	-	105	-	113	88
CCCC(=O)C1=C(O)C(C(=O)OC)C(C)(C)CC1=Nc1ccc(C)cc1 (stereo unspecified)	-	-	-	-	-	-	.	.
O=C(N/N=C/C=C/c1ccccc1[N+](=O)[O-])c1cccnc1	-	-	-	-	-	-	.	.
COc1ccc(OC)c(CCNC(=O)c2ccc3c(c2)N(Cc2ccccc2)CCS3)c1	-	-	-	-	-	-	.	.
CNc1cncc(-c2cc(OC)c(OC)c(OC)c2)n1	-	-	-	-	96.2	-	+	+
COc1cc(CNc2ncnc3c2[nH]c2ccc(C)cc23)cc(OC)c1	-	-	?	-	35	-	-	-
Cc1cccc(-c2cnc3cccnn23)c1	-	-	-	-	44.7	-	-	-
CCOc1ccc(/C=C2\SC(=O)N(CCNC(=O)CN3C(=O)NC4(CCCC4)C3=O)C2=O)cc1OC	-	-	-	-	-	-	.	.
COCC(=O)N(Cc1ccco1)c1nnc(C2CCOC2)s1 (stereo unspecified)	-	-	-	-	-	-	.	.
CCn1c(=O)c2cc(C(=O)NC(C)C)sc2c2ccccc21	-	-	-	-	44	-	.	+
Cc1cc2n(n1)C(c1ccc(N(C)C)cc1)Nc1ccccc1-2 (stereo unspecified)	-	-	-	-	33	20611	98	82
N#Cc1cc2ccccc2nc1N	-	-	-	-	75	-	65	48
CCOC(=O)C1Nc2c(cc(C(F)(F)F)cc2[N+](=O)[O-])C2c3ccccc3CC12 (stereo unspecified)	-	-	-	-	-	-	.	.
CCOC(=O)c1cc2c(s1)-c1ccccc1CC2	-	-	-	-	49	-	-	-
CC1(C)CC(n2c(NCCO)nc3c(c2=O)C2(CCCC2)Cc2ccccc2-3)CCO1 (stereo unspecified)	-	-	-	-	38	-	+	193
CS(=O)(=O)Nc1ccccc1C(=O)O	-	-	-	-	27.7	-	116.5	104.4
Cc1cc(OC(=O)c2ccc(C)c(C)c2)c([N+](=O)[O-])c(=O)[nH]1	-	-	-	-	-	-	.	.
Clc1ccc(-c2nc3ccccc3[nH]2)cn1	-	-	-	-	72	-	97	84
Cc1ccc(-c2nc3ccccc3[nH]2)cn1	-	-	-	-	-	-	.	.
COc1ccc(CCn2c(N)c(C(=O)NCc3ccco3)c3nc4ccccc4nc32)cc1OC	-	-	-	-	-	-	.	.
CCOC(=O)CNC(=O)c1ccc(C)cc1	-	-	-	-	-	-	.	.
O=C(N/N=C/c1ccc(-c2ccc(S(=O)(=O)Nc3ncccn3)cc2)o1)c1cc2ccccc2cc1O	-	-	-	-	-	-	.	.
SMILES	Anthrax LF prot	BoNT-A LC inh2	BoNT F protease	GDH-TPI counter-1	Mtb FBA inh	Autofluor counter	Mtb FBA inh conf	GDH-TPI counter-2
CC1(C)CC(N2CCCC2)=CC(=[N+]2CCCCCC2)C1	-	-	-	-	-	-	.	.
COCCCN(C(=O)Cc1ccc(Cl)c(Cl)c1)c1c(N)n(Cc2ccccc2)c(=O)[nH]c1=O	-	-	-	-	-	-	.	.
[O-]/C(=C(\C(=S)Nc1cccc2ccccc12)[n+]1cccc(CO)c1)c1ccc(Cl)s1	-	-	-	-	31.1	-	151.0	129.0
COC(=O)C1=CN(Cc2ccc(OC)c(OC)c2)C=C(C(=O)OC)C1c1ccccc1F	-	-	?	-	90.9	-	61.4	46.9
CCOc1nc2ccccc2nc1NS(=O)(=O)c1ccccc1	-	-	-	-	-	-	.	.
Cc1cc(C(=O)CSc2ncn[nH]2)c(C)n1-c1cccc(S(=O)(=O)N2CCOCC2)c1	-	-	-	-	-	-	.	.
Cc1cc(-c2ccccc2)cc(-c2ccccc2)[n+]1CCc1ccccc1	-	-	-	-	-	-	.	.
COc1ccc(OC)c2c1CC(C)(C)NC2=O	-	-	-	-	74	-	33	32
CC(=O)N1CCN(C(c2ccccc2)c2nnnn2C(C)(C)C)CC1 (stereo unspecified)	-	-	-	.	.	-	.	.
COc1ccc(C(=O)NN/C(=N/S(=O)(=O)c2ccc(C)cc2)c2ccccc2)cc1	-	-	-	-	58.6	-	+	+
O=C(CSc1nc(O)c(C2CCCCC2)c(=O)[nH]1)Nc1ccc(F)cc1	-	-	-	-	-	-	.	.
CCOC(=O)c1nn(-c2ccc3c(c2)OCCO3)cc1O	-	-	-	-	31	-	93	65
Cc1cc2oc(=O)cc(CN3CCOCC3)c2cc1Cl	-	-	-	-	-	-	.	.
CCOc1ccc(C2C=C(c3ccc(F)cc3)Nc3ncnn32)cc1 (stereo unspecified)	-	-	-	-	31.1	-	146.3	100.0
O=C(c1ccc2c3c(cccc13)CC2)C1CCCN(C(=O)c2cc[n+]([O-])cc2)C1 (stereo unspecified)	-	-	-	-	-	-	.	.
CCOC(=O)c1[nH]c2ccc(OC)cc2c1C(SCC(=O)O)c1ccc(C(F)(F)F)cc1 (stereo unspecified)	-	-	-	-	55.0	-	131.6	84.7
C/C(=N\NC(=O)c1ccc(N2CCCC2=O)cc1)c1ccccc1	-	-	-	-	-	-	.	.
CC1CC1C(=O)OCC(=O)NNC(=O)COc1ccc(Br)cc1 (stereo unspecified)	-	-	?	-	-	?	.	.
CCc1ccc2oc(-c3cccc(N)c3)nc2c1	-	-	-	-	63	-	127	104
O=S(=O)(c1cccc(Cl)c1)N1CN(CC2CCCO2)c2nc3ccccc3nc21 (stereo unspecified)	-	-	-	-	36	-	188	146
CC(=O)C1=C(O)C(=O)N(CCCO)C1c1ccccc1 (stereo unspecified)	-	-	-	-	-	-	.	.
Nc1c(C(O)(C(F)(F)F)C(F)(F)F)ccc2ccccc12	-	-	-	-	28	17206	-	11
CCOc1ccc2[nH]c3c(NCCc4ccc(OC)c(OC)c4)ncnc3c2c1	-	-	-	-	32	-	181	147
Cc1ccc(N(C)S(=O)(=O)c2cc3c(cc2C)NC(=O)CO3)cc1	-	-	-	-	-	-	.	.
CCCCC1=C([O-])C2N=CC=CC2=[N+](c2ccccn2)C1=O (stereo unspecified)	-	-	-	-	-	-	.	.
Cc1c(C)c2ccc(OCC(=O)N3CC[C@@]4(O)CCCC[C@H]4C3)c(C)c2oc1=O	-	-	-	-	36	-	104	92

Screening results: PubChem, several laboratories
